Bioassay records from PubChem BioAssay.
PfHsp90 yeast 2: growth inhibition of PfHsp90-expressing yeast, primary screen, antimalarial PfHsp90 inhibitor project, S. cerevisiae, BacTiter-Glo luminescence, single point, set 2; BacTiter-Glo ATP, 48 h; yeast lacking PDR1 and PDR3 efflux regulators; inhibition, % at 9.4 µM; actives 0.32% (n = 310,000); AID 504621, 2011;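 active = every replicate shows inhibition above about 80%, whatever the replicate mean, limit read from the data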;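 also: 0% = DMSO neutral controls and 100% = 20 µM radicicol positive controls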
SKKanGAS inh: S. pyogenes SKKanGAS growth inhibitors in kanamycin, primary screen, streptokinase expression inhibitor project, SKKanGAS strain, BacTiter-Glo luminescence; 6 h; actives 1.3% (n = 300,000); inhibition, % at 7.5 µM;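 active = mean replicate score, as percent of positive control median, at least 50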;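 also: strain carries kanamycin resistance gene driven by streptokinase promoter and grows in 40 µg/ml kanamycin; loss of luminescence reflects streptokinase promoter inhibition or plain growth inhibition; 0% = median of DMSO wells and 100% = positive control at its reference dose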
tim23-1 inh: growth inhibitors of tim23-1 mutant yeast, primary screen, luminescence, uHTS | inhibition, % at 20 µM | actives 1.3% (n = 330,000) | AID 463212, 2010 | S. cerevisiae tim23-1 growth, BacTiter-Glo luminescence, 24 h;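 active = growth inhibition of the mutant yeast at or above 50%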;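 also: temperature-sensitive mutant grown at 25 °C; plate controls were DMSO-treated mutant yeast for no effect and medium wells lacking yeast for full effect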
tim10-1 inh: growth inhibitors of tim10-1 mutant yeast, primary screen, luminescence, uHTS. actives 2.2% (n = 330,000). S. cerevisiae tim10-1 ts strain growth, BacTiter-Glo, 24 h. AID 463190, 2010. inhibition, % at 20 µM;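 active = inhibition of at least 40%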;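 also: mutant grown at 25 °C; 0% = DMSO wells with yeast and 100% = wells holding no yeast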
TIM10 inh: growth inhibitors of isogenic TIM10 control yeast, primary screen, counter-screen for tim10-1 yeast inhibitor project, luminescence, uHTS; inhibition, % at 10 µM; AID 463195, 2010; actives 1.4% (n = 330,000); S. cerevisiae TIM10 strain growth, BacTiter-Glo luminescence, 24 h;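 active = inhibition of 40% or more at the single tested concentration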;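 also: wild-type TIM10 isogenic control strain grown at permissive 25 °C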
NLRP3 yeast inh: NALP3 inflammasome inhibitors in reconstituted yeast, primary screen, luminescence, uHTS | Yeast reconstituted NLRP3/ASC/caspase-1, beta-gal luminescence, 24 h | inhibition, % at 10 µM | actives 0.39% (n = 330,000);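 active = inhibition of 50% or more; inactive = inhibition below 50%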;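 also: plate controls were induced DMSO wells for no effect and uninduced yeast grown without galactose for full effect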
Starred values were filed as active, the others as inactive. Rows were chosen to be rich in hits. Some 4.6% of all compounds tested hit in one or more screens of this group.

How did CC(C)(NS(=O)(=O)OCC(Cl)(Cl)Cl)c1ccccc1 do in these assays?
PfHsp90 yeast 2: -10; SKKanGAS inh: 11; tim23-1 inh: 36; tim10-1 inh: 14; TIM10 inh: 21; NLRP3 yeast inh: 27

Results for CC(=NNC(=S)Nc1ccccc1Cl)c1ccccn1 ?
PfHsp90 yeast 2: 99*

Results for O=C(OC1CCN(c2ccc([N+](=O)[O-])cc2)CC1)c1ccccc1 ?
PfHsp90 yeast 2: 4; SKKanGAS inh: -9; tim23-1 inh: 10; tim10-1 inh: 7; TIM10 inh: 20; NLRP3 yeast inh: -10

Results for CSc1ccc(S(=O)(=O)NCC(=O)OCC(=O)N2CCCC2=O)cc1[N+](=O)[O-] ?
PfHsp90 yeast 2: -6; SKKanGAS inh: 68*; tim23-1 inh: 17; tim10-1 inh: 9; TIM10 inh: -2; NLRP3 yeast inh: 26

Results for CC(C)=CCc1cc2c(=O)c3c(O)c4c(cc3oc2c(O)c1O)OC(C)C4(C)C (configuration not stated) ?
SKKanGAS inh: 103*; tim23-1 inh: 34; tim10-1 inh: 36; TIM10 inh: -6; NLRP3 yeast inh: 6

What do the screens show for `O=C(NC(=S)NNC(=O)[C@H]1C[C@@H]1c1ccccc1)c1cccc(F)c1`?
PfHsp90 yeast 2: -1; SKKanGAS inh: 99*; tim23-1 inh: -24; tim10-1 inh: 29; TIM10 inh: -33; NLRP3 yeast inh: 26

What do the screens show for `COc1ccc(Cn2c(-c3ccc(OC)cc3)nc3ccccc32)cc1`?
PfHsp90 yeast 2: 23; SKKanGAS inh: 8; tim23-1 inh: 41; tim10-1 inh: 36; TIM10 inh: 17; NLRP3 yeast inh: 24

Results for CCOc1ccc(NC(=O)/C=C/c2ccccc2)c([N+](=O)[O-])c1 ?
PfHsp90 yeast 2: -4; SKKanGAS inh: -13; tim23-1 inh: 7; tim10-1 inh: 11; TIM10 inh: -7; NLRP3 yeast inh: 25

Results for CCNc1nc(NCC)nc(-n2nc(C)cc2C)n1 ?
PfHsp90 yeast 2: -30; SKKanGAS inh: 87*; tim23-1 inh: -2; tim10-1 inh: 27; TIM10 inh: 1; NLRP3 yeast inh: 7

Results for O=C(Nc1nnc(-c2ccc(F)cc2)o1)c1cccc([N+](=O)[O-])c1 ?
PfHsp90 yeast 2: -80; SKKanGAS inh: 84*; tim23-1 inh: 10; tim10-1 inh: 34; TIM10 inh: -1; NLRP3 yeast inh: 19

What do the screens show for `CCOc1ccc(-c2[nH]ncc2Oc2cccc(OC)c2)c(O)c1`?
PfHsp90 yeast 2: 1; SKKanGAS inh: 26; tim23-1 inh: 16; tim10-1 inh: 38; TIM10 inh: -6; NLRP3 yeast inh: 9

What do the screens show for `Cc1ccc(CN2CCN(C(=O)CC(C)C)CC2)cc1`?
PfHsp90 yeast 2: -7; SKKanGAS inh: 0; tim23-1 inh: -2; tim10-1 inh: -18; TIM10 inh: -9; NLRP3 yeast inh: 16

How did O=C1c2[nH]nc(-c3ccccc3O)c2C(c2cccc(Cl)c2)N1Cc1ccco1 (configuration not stated) do in these assays?
SKKanGAS inh: 50*; tim23-1 inh: 42; tim10-1 inh: 34; TIM10 inh: -5; NLRP3 yeast inh: 3

Results for O=c1cc(-c2ccccc2)[nH]n1-c1nc2ccccc2s1 ?
PfHsp90 yeast 2: -42; SKKanGAS inh: 82*; tim23-1 inh: -20; tim10-1 inh: -2; TIM10 inh: -20; NLRP3 yeast inh: 31

What do the screens show for `CC(C)NC(=O)CSc1nnc(C2CC2)n1-c1ccccc1`?
SKKanGAS inh: -3; tim23-1 inh: 12; tim10-1 inh: 3; TIM10 inh: 3; NLRP3 yeast inh: 14

What do the screens show for `CN(C)CCCNC(=S)NCC(c1ccc(Cl)cc1Cl)c1c[nH]c2ccccc12` (configuration not stated)?
PfHsp90 yeast 2: 2; SKKanGAS inh: 56*; tim23-1 inh: -20; tim10-1 inh: -13; TIM10 inh: 6; NLRP3 yeast inh: 12

Results for Cc1ccc(NC(=S)c2nc3ccccc3[nH]2)cc1 ?
PfHsp90 yeast 2: -65; SKKanGAS inh: 93*; tim23-1 inh: 49; tim10-1 inh: 26; TIM10 inh: 19; NLRP3 yeast inh: 15

Results for CC(C)(C)c1ccc(/C=C2\Oc3cc(O)ccc3C2=O)cc1 ?
PfHsp90 yeast 2: 4; SKKanGAS inh: -3; tim23-1 inh: 21; tim10-1 inh: 16; TIM10 inh: 19; NLRP3 yeast inh: 7

How did C=C1CCC2C(C)(C)[C@@H](O)CC[C@@]2(C)[C@@H]1COc1ccc2ccc(=O)oc2c1 (some centres not stated) do in these assays?
PfHsp90 yeast 2: 0; SKKanGAS inh: 52*; tim23-1 inh: 35; tim10-1 inh: 15; TIM10 inh: -11; NLRP3 yeast inh: 15

What do the screens show for `Cc1ccc(C(=O)N2CCN(c3ccc(C(F)(F)F)cn3)CC2)cc1`?
PfHsp90 yeast 2: 21; SKKanGAS inh: 0; tim23-1 inh: 14; tim10-1 inh: 20; TIM10 inh: 22; NLRP3 yeast inh: 17

How did COc1ccc(C(=O)O/N=C(/C)c2cccs2)cc1 do in these assays?
PfHsp90 yeast 2: 73; SKKanGAS inh: 48; tim23-1 inh: 48; tim10-1 inh: 23; TIM10 inh: 6; NLRP3 yeast inh: 45

Results for CCN1CCN(c2sc(S(C)(=O)=O)nc2S(=O)(=O)c2ccc(C)cc2)CC1 ?
PfHsp90 yeast 2: 12; SKKanGAS inh: -1; tim23-1 inh: 7; tim10-1 inh: 19; TIM10 inh: -5; NLRP3 yeast inh: 9

What do the screens show for `Cc1ccc(C(=O)/C=C/c2ccc(F)cc2)o1`?
PfHsp90 yeast 2: 8; SKKanGAS inh: 3; tim23-1 inh: 18; tim10-1 inh: 12; TIM10 inh: 12; NLRP3 yeast inh: 2

Results for COc1ccccc1C(=O)NNC(=S)NC(=O)c1sc2ccccc2c1Cl ?
PfHsp90 yeast 2: -18; SKKanGAS inh: 94*; tim23-1 inh: -37; tim10-1 inh: 8; TIM10 inh: -7; NLRP3 yeast inh: 22

What do the screens show for `Nc1cccc(Oc2c(F)c(F)c(Oc3cccc(N)c3)c(F)c2F)c1`?
PfHsp90 yeast 2: 85*; SKKanGAS inh: 8; tim23-1 inh: 47; tim10-1 inh: -51; TIM10 inh: 13; NLRP3 yeast inh: 41

Results for S=c1[nH]nc(Cc2ccccc2)n1-c1ccccc1 ?
SKKanGAS inh: -4; tim23-1 inh: 1; tim10-1 inh: 23; TIM10 inh: 13; NLRP3 yeast inh: 22
